Results filed as inconclusive are left out. Activity calls are given as the source filed them. Rule for the calls, unless noted: active = hit-call score of the fitted dose curve at least 0.9, where 1 is the maximum; inconclusive = response in the unintended direction; inactive = score below 0.9.

What is called AC50 is the concentration giving half of the maximal activity seen.

Assay [1] in a line: ATG_M_61_CIS: Attagene CIS-FACTORIAL HepG2 Assay for M61 Transcription Factor (Internal Marker) (AID 2282937; active = hit-call score of the fitted dose curve at least 0.9, where 1 is the maximum; inactive = score below 0.9). To be noted: HepG2 Attagene CIS-FACTORIAL M61 internal marker reporter; actives raise or lower the signal. The essentials: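 Transfect HepG2 with MRTUs; dose 24 h; isolate RNA; reverse-transcribe with DNase I treatment; PCR-amplify, FAM-label and cut with HpaI for 2 h at 37 C; resolve by CE. Bidirectional fitting against DMSO.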

Assay [2] is described as follows: ATG_EGR_CIS: Attagene CIS-FACTORIAL HepG2 Assay for human Early Growth Response 1 (EGR1) (AID 2282938; active = hit-call score of the fitted dose curve at least 0.9, where 1 is the maximum; inactive = score below 0.9). To be noted: HepG2 Attagene CIS-FACTORIAL EGR reporter mRNA; actives raise or lower the signal. In short, it runs like this: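 After a 24 h treatment of transiently transfected HepG2 cells, total RNA was reverse-transcribed and reporter sequences PCR-amplified, labelled and run on capillary electrophoresis. Reporters sit under cis-regulatory promoters sensing endogenous factors.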

A short description of assay [3]: ATG_M_06_CIS: Attagene CIS-FACTORIAL HepG2 Assay for M06 Transcription Factor (Internal Marker) (AID 2282950; active = hit-call score of the fitted dose curve at least 0.9, where 1 is the maximum; inactive = score below 0.9). To be noted: HepG2 Attagene CIS-FACTORIAL M06 internal marker reporter; actives raise or lower the signal. The essentials:
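Read-out is fluorescence of labelled reporter cDNA fragments resolved by capillary electrophoresis after RT-PCR. Cells: HepG2 carrying transfected cis-promoter reporter units, treated 24 h. Gain or loss of signal fitted relative to DMSO.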

A short description of assay [4]: ATG_PPRE_CIS: Attagene CIS-FACTORIAL HepG2 Assay for human Peroxisome Proliferator-activated Response Element (PPRE) (AID 2282958; active = hit-call score of the fitted dose curve at least 0.9, where 1 is the maximum; inactive = score below 0.9). To be noted: HepG2 PPRE cis-element reporter, Attagene transcription factor profiling; actives raise or lower the signal. The essentials:
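PPRE activity in HepG2: transient cis-reporter transfection, 24 h compound incubation, reporter mRNA by RT-PCR and CE fluorescence; gain/loss fitted against DMSO.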

A short description of assay [5]: ATG_RORE_CIS: Attagene CIS-FACTORIAL HepG2 Assay for human RAR-related Orphan Receptor Element (RORE) (AID 2282959; active = hit-call score of the fitted dose curve at least 0.9, where 1 is the maximum; inactive = score below 0.9). The conditions noted are these: HepG2 Attagene cis-factorial RORE reporter, mRNA; actives raise or lower the signal. The essentials:
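A 24-hour exposure of transfected HepG2 hepatoma cells precedes RNA isolation and reporter RT-PCR. Labeled products are digested with HpaI and resolved by capillary electrophoresis, with gain or loss of signal scored relative to DMSO.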

Assay [6] can be described thus: ATG_M_19_TRANS: Attagene TRANS-FACTORIAL HepG2 Assay for M19 Transcription Factor (Internal Marker) (AID 2282974). The conditions noted are these: HepG2 Attagene TRANS-FACTORIAL M19 internal marker reporter. In short, it runs like this:
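Transfected HepG2 (GAL4-UAS MRTUs), 24 h compound, TriZol RNA, DNase-treated RT, reporter PCR, FAM label, HpaI digest, CE fluorescence; gain vs DMSO.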

Assay [7] addresses Nuclear respiratory factor 1 (Homo sapiens) (UniProt Q16656). The assay is described as follows: ATG_NRF1_CIS: Attagene CIS-FACTORIAL HepG2 Assay for human Nuclear Respiratory Factor 1 (NRF1) Orphan Gene (AID 2282987; active = hit-call score of the fitted dose curve at least 0.9, where 1 is the maximum; inactive = score below 0.9). The conditions noted are these: HepG2 NRF1 cis-element reporter, Attagene multiplex; actives raise or lower the signal. The essentials: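 Measured: fluorescent reporter-specific RT-PCR products from transfected HepG2 cells, separated by capillary electrophoresis. Exposure lasted 24 h. Analysis used bidirectional curve fitting with DMSO as negative control.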

The nature of assay [8]: ATG_NFI_CIS: Attagene CIS-FACTORIAL HepG2 Assay for human Nuclear Factor I (NFI) (AID 2282989; active = hit-call score of the fitted dose curve at least 0.9, where 1 is the maximum; inactive = score below 0.9). To be noted: HepG2 cis-regulatory reporter, NFI response element transcription; actives raise or lower the signal. The essentials:
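Transient MRTU transfection of HepG2 → 24 h chemical dosing → total RNA, oligo(dT) RT → PCR, 6-FAM primer extension, HpaI cut → capillary electrophoresis. Endpoint fitted bidirectionally relative to DMSO.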

The target of assay [9] is Nuclear receptor subfamily 1 group I member 2 (Homo sapiens) (UniProt O75469). Put plainly: ATG_PXR_TRANS: Attagene TRANS-FACTORIAL HepG2 Assay for human Pregnane X Receptor (PXR) (AID 2283008). The essentials: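 HepG2 cells transiently transfected with multiple reporter units, here a PXR-GAL4 chimera driving a GAL4-UAS reporter; 24 h compound exposure. Reporter mRNA measured by RT-PCR, FAM labelling and capillary electrophoresis; gain of signal fitted against DMSO baseline.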
Chain of Nuclear receptor subfamily 1 group I member 2 (Homo sapiens) (O75469 whole entry, looked up, the tested form may be a part): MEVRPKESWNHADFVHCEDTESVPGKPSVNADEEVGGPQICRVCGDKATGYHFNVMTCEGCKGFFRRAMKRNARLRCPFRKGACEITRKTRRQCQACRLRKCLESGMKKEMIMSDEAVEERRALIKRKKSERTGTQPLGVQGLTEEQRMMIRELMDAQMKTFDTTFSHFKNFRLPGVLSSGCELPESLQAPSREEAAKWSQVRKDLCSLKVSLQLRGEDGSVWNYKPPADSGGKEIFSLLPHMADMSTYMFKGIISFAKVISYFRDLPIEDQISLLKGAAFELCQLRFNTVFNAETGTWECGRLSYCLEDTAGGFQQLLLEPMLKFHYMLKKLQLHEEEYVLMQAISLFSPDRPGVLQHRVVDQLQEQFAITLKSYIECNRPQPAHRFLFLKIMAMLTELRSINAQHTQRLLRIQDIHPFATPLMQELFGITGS

Assay [10] has as its target human Retinoid X Receptor beta (RXRb), RXRB (gene 6257) (UniProt P28702). The assay is described as follows: ATG_RXRb_TRANS: Attagene TRANS-FACTORIAL HepG2 Assay for human Retinoid X Receptor beta (RXRb) (AID 2283013). The essentials: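 HepG2 cells transiently transfected with multiplexed reporter units driven by GAL4-UAS and exogenous chimeric NR-Gal4 proteins; treated 24 h. Reporter mRNA measured by RT-PCR, 6-FAM labelling and capillary electrophoresis; gain-of-signal fitted versus DMSO baseline.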

Assay [11] concerns the target Cellular tumor antigen p53 (Homo sapiens) (UniProt P04637). Put plainly: TOX21_p53_BLA_p2_ratio: Tox21 HCT-116 p53 Agonism Beta-lactamase Assay, Ratio, Phase 2 (AID 2283592). In short, it runs like this:
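Gain-of-signal p53 agonism was scored from the beta-lactamase FRET ratio (460/530 nm, 405 nm excitation) in HCT116 cells treated 16 h at 37C, 5% CO2, with DMSO serving as negative control and baseline.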

For assay [12] the target is unchanged. Put plainly: TOX21_p53_BLA_p3_ratio: Tox21 HCT-116 p53 Agonism Beta-lactamase Assay, Ratio, Phase 3 (AID 2283596). In short, it runs like this: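 HCT116 p53-bla cells (4000/well) given compound in DMSO (217-fold dilution) after 5 h, incubated 16 h at 37C. CCF4-AM substrate 2 h at room temperature; 460/530 nm emission ratio, gain fitted against DMSO.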
Assay [13] has the same target. Put plainly: TOX21_p53_BLA_p5_ratio: Tox21 HCT-116 p53 Agonism Beta-lactamase Assay, Ratio, Phase 5 (AID 2283599). The essentials: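 HCT-116 cells carrying a p53-inducible beta-lactamase reporter were seeded at 4000 cells/well and dosed after 5 h with compound in DMSO (217-fold dilution). After 16 h at 37C, CCF4-AM substrate was added for 2 h, and the 460/530 nm emission ratio was scored as gain-of-signal versus DMSO.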

Assay [14] can be described thus: TOX21_p53_BLA_p5_viability: Viability Assessment in the Tox21 HCT-116 p53 Agonism Beta-lactamase Assay, Phase 5 (AID 2283600). In short, it runs like this:
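After the 460/530 nm beta-lactamase measurement, the wells received an ATP-detection luciferase reagent; signal was read 30 min later at RT. Compound treatment lasted 16 h on cells pre-incubated 5 h post-seeding.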

Assay [15] in a line: ATG_GRE_CIS: Attagene CIS-FACTORIAL HepG2 Assay for human Glucocorticoid Response Elements (GRE) (AID 2282947; active = hit-call score of the fitted dose curve at least 0.9, where 1 is the maximum; inactive = score below 0.9). The conditions noted are these: HepG2 GRE cis-reporter, Attagene multiplex mRNA; actives raise or lower the signal. The essentials:
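HepG2 cells transiently transfected with multiple cis-promoter reporter units measure endogenous TF activity; 24 h compound exposure. Reporter mRNA quantified by RT-PCR, FAM labelling, HpaI digestion and capillary electrophoresis; bidirectional fit vs DMSO baseline.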

For assay [16], the target named is Hepatocyte nuclear factor 4-alpha (Homo sapiens) (UniProt P41235). The assay is described as follows: ATG_HNF4a_TRANS: Attagene TRANS-FACTORIAL HepG2 Assay for human Hepatocyte Nuclear Factor 4 alpha (HNF4a) (AID 2282982). To be noted: HepG2 HNF4a transactivation reporter, mRNA readout. In short, it runs like this: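 HepG2 cells transiently transfected with multiplexed GAL4-UAS reporter units responsive to chimeric NR-GAL4 proteins; compound exposure 24 h. Reporter mRNA quantified by RT-PCR, 6-FAM labelling, HpaI digestion and capillary electrophoresis; gain of signal versus DMSO baseline.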
Chain of Hepatocyte nuclear factor 4-alpha (Homo sapiens) (P41235 whole entry, looked up, the tested form may be a part): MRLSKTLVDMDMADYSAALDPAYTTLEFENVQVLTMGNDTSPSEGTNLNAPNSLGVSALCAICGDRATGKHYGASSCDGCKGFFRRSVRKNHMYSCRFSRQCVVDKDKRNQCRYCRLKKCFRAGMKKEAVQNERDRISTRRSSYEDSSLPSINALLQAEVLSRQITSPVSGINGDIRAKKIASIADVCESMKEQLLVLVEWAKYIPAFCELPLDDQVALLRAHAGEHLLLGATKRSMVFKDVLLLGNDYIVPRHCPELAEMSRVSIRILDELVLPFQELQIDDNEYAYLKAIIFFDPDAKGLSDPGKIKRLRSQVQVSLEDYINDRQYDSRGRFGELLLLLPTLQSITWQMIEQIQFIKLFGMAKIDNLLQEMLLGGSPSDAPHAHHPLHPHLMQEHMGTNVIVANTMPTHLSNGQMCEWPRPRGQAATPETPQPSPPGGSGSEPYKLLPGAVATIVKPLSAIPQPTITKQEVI

Assay [17] in a line: ATG_M_06_TRANS: Attagene TRANS-FACTORIAL HepG2 Assay for M06 Transcription Factor (Internal Marker) (AID 2282983).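 Note: reporter transcript level by RT-PCR then capillary electrophoresis fluorescence.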 To be noted: HepG2 Attagene TRANS M06 internal marker reporter. The essentials: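 Cells: HepG2, transient multi-reporter transfection. Exposure: 24 h. Detection: RT-PCR, 6-FAM labelling, HpaI digestion (2 h, 37 °C), capillary electrophoresis. Baseline: DMSO.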

The target in assay [18] is Retinoic acid receptor RXR-alpha (Homo sapiens) (UniProt P19793). Put plainly: ATG_RXRa_TRANS: Attagene TRANS-FACTORIAL HepG2 Assay for human Retinoid X Receptor alpha (RXRa) (AID 2283012). In short, it runs like this: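 HepG2 cells transiently transfected with multiplexed GAL4-UAS reporter units and chimeric NR-GAL4 fusions, dosed 24 h. Reporter mRNA measured by RT-PCR, FAM labelling, HpaI digestion and capillary electrophoresis; gain-of-signal fitted relative to DMSO baseline.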
Chain of Retinoic acid receptor RXR-alpha (Homo sapiens) (P19793 whole entry, looked up, the tested form may be a part): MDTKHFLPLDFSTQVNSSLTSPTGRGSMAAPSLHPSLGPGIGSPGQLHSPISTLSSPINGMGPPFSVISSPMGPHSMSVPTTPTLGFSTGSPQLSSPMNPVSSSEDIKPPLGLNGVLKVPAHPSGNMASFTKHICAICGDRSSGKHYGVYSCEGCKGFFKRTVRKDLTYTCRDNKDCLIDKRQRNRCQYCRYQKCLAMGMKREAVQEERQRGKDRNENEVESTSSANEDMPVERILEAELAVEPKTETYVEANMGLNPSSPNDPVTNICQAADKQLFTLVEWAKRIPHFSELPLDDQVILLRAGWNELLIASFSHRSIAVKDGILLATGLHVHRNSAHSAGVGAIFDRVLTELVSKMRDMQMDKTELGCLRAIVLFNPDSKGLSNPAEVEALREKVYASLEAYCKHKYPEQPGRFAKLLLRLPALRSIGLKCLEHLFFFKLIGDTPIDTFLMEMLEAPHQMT

Assay [19] is described as follows: ATG_TGFb_CIS: Attagene CIS-FACTORIAL HepG2 Assay for human Transforming Growth Factor (TGF) (AID 2282967; active = hit-call score of the fitted dose curve at least 0.9, where 1 is the maximum; inactive = score below 0.9). To be noted: HepG2 Attagene CIS TGFb reporter, mRNA transcription; actives raise or lower the signal. In short, it runs like this:
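Transient MRTU transfection of HepG2 (FuGene 6). Dose 24 h. TriZol RNA, oligo(dT) RT, PCR, 6-FAM primer extension, HpaI cut, CE. Bidirectional fit, DMSO = baseline.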

Assay [20] has as its target Cellular tumor antigen p53 (Homo sapiens) (UniProt P04637). The assay is described as follows: TOX21_p53_BLA_p4_ratio: Tox21 HCT-116 p53 Agonism Beta-lactamase Assay, Ratio, Phase 4 (AID 2283601). The essentials:
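HCT116 cells carrying an inducible beta-lactamase reporter were plated at 4000 cells/well, rested 5 h, then exposed to compounds in DMSO (217-fold dilution) for 16 h at 37C. CCF4-AM substrate was loaded 2 h at room temperature; 460/530 nm emission ratio scored gain-of-signal versus DMSO.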

Chain of Cellular tumor antigen p53 (Homo sapiens) (P04637 whole entry, looked up): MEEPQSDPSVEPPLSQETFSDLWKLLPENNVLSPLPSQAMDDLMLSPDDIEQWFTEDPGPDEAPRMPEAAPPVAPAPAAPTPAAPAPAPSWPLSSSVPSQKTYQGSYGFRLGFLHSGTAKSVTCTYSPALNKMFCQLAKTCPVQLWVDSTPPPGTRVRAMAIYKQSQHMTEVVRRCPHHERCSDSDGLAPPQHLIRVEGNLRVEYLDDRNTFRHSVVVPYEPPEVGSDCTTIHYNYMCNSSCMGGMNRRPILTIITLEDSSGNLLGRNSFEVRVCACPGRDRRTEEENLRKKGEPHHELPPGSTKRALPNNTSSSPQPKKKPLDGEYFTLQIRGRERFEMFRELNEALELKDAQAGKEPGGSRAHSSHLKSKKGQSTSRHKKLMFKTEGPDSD
Chain of Nuclear respiratory factor 1 (Homo sapiens) (Q16656 whole entry, looked up): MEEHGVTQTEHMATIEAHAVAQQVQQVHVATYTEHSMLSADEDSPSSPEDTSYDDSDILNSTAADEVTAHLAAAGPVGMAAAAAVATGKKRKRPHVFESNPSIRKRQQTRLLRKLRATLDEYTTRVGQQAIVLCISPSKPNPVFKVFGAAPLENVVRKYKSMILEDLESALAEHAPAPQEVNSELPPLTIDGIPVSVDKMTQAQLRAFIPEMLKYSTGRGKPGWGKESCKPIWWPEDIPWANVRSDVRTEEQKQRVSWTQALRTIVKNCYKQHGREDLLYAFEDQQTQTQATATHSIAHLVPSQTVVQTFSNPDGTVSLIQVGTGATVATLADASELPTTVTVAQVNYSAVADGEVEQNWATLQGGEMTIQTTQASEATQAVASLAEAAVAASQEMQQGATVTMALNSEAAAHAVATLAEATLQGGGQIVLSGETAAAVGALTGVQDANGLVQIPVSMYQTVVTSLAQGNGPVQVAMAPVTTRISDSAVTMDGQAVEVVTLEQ
Chain of human Retinoid X Receptor beta (RXRb), RXRB (gene 6257) (P28702 whole entry, looked up, the tested form may be a part): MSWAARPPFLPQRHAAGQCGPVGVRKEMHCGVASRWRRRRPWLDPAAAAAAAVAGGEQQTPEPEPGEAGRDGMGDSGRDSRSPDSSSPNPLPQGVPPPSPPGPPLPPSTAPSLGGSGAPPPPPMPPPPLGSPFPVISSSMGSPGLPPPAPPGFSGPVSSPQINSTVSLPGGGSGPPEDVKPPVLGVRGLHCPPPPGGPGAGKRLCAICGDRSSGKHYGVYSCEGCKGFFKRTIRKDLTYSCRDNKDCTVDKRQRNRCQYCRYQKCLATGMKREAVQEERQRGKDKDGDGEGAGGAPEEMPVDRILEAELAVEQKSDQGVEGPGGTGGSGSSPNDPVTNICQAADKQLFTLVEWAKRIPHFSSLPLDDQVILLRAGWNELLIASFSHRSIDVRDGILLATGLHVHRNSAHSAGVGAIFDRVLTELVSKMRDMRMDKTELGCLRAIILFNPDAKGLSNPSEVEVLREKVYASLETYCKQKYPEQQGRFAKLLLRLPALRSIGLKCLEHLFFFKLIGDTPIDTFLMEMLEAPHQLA

As for `COc1cc(OC)nc(Oc2cccc(Oc3nc(OC)cc(OC)n3)c2C(=O)O)n1`, the call in assay [1], in assay [2], in assay [3], in assay [4], in [5] and in [6] was inactive. Moreover, the call in assay [7], in [8], in assay [9], in assay [10], in assay [11] and in assay [12] was inactive. Also, the result in assay [13] and in assay [14] was inactive.

For `C=CCc1ccc(OC(=O)Cc2ccccc2)c(OC)c1`, the compound was called inactive in assay [2], in [15], in [4], in assay [6], in [16] and in assay [17]. The outcome in assay [7], in assay [8], in [18] and in assay [10] was inactive. In [9], the concentration at half-maximal activity (AC50) is 11.8 µM (active).

Turning to `[Cl-].[Cl-].[Cl-].[Yb+3]`, the compound was called inactive in assay [1], in [2], in assay [3], in assay [19], in assay [16] and in assay [8]. Moreover, the compound was classed as inactive in [9] and in assay [18].

Take `O=[N+]([O-])C=Cc1ccccc1`: the half-maximal activity concentration (AC50) in [2] was 14.4 µM (active); in assay [4], 61.5 µM (active); in assay [16] it was 47.5 µM (active); in assay [8] it was 18.6 µM (active); in assay [9], 8.62 µM (active); in [11], 8.76 µM (active). The compound was classed as inactive in assay [15], in [5], in assay [19], in assay [17], in [18] and in assay [10]. Besides, the compound was classed as inactive in assay [14] and in assay [20].

As for `O=[N+]([O-])c1cc([N+](=O)[O-])c2ccccc2c1`, the compound was classed as inactive in [2], in [15], in [4], in assay [5], in assay [17] and in assay [7]. The result in assay [8], in assay [18], in [10], in [11], in assay [12] and in [13] was inactive. For the same compound, the outcome in assay [20] was inactive. In addition, the concentration at half-maximal activity (AC50) in assay [9] was 9.2 µM (active).
